# Assay results as given in article PMC7862700, “An all-to-all approach to the identification of sequence-specific readers for epigenetic DNA modifications on cytosine”.
# How the values were obtained:
# Assay in all cases: DAPPL (digital affinity profiling via proximity ligation, sequencing); 10 mM Tris-HCl pH 7.5, 50 mM NaCl, 1 mM DTT, 4% glycerol, room temperature, 30 min; GST-TFs on glutathione beads, 16-mer random dsDNA library, 0.1% formaldehyde crosslink after washing; high values mean tight binding
# HSF1 = HSF1 (Homo sapiens, UniProt Q00613 1-529); settings: protein: recombinant; tags: N-terminal GST; chain copies: 3; dsDNA, one strand shown
# In short: (§1)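 Binding signal is each hexamer's read frequency for a factor divided by its frequency in the tag-only sample. The factors were GST-fused human transcription factors from yeast, captured on glutathione beads, DNA-barcoded and pooled with that sample. Pools were incubated with 200 nmole of a random double-stranded 16-mer DNA library in Tris/NaCl/DTT/glycerol buffer at room temperature for 30 min, then washed, crosslinked with 0.1% formaldehyde, proximity-ligated with BsaI/T4 ligase (1 h, 37 °C), PCR-amplified and sequenced on an Illumina NextSeq500.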
# SPIC = target: T1, SPIC (Homo sapiens, UniProt Q8N5J4 1-248); settings: protein: recombinant; tags: N-terminal GST; dsDNA, one strand shown
# T1 sequence: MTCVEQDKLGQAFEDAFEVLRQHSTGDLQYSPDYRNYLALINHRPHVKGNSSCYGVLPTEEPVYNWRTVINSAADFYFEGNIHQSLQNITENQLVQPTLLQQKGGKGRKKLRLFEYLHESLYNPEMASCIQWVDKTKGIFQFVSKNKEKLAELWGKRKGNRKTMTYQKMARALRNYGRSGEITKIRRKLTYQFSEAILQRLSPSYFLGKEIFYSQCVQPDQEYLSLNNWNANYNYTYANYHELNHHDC
# In short: as §1
# ELK1 = target: T2, ELK1 (Homo sapiens, UniProt P19419 1-428); settings: protein: recombinant; tags: N-terminal GST; dsDNA, one strand shown
# T2 sequence: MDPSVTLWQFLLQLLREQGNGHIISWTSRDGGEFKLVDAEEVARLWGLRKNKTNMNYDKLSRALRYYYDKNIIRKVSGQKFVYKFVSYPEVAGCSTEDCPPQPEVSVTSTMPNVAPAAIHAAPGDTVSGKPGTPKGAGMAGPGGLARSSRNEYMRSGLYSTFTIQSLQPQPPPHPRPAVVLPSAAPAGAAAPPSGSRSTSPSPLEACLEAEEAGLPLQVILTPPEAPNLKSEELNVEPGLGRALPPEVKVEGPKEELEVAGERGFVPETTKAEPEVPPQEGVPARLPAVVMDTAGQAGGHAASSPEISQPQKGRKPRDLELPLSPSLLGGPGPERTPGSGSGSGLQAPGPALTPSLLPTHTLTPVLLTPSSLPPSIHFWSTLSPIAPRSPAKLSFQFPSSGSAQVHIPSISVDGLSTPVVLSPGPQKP
# In short: as §1
# ERG = target: T3, ERG (Homo sapiens, UniProt P11308 1-479); settings: protein: recombinant; tags: N-terminal GST; dsDNA, one strand shown
# T3 sequence: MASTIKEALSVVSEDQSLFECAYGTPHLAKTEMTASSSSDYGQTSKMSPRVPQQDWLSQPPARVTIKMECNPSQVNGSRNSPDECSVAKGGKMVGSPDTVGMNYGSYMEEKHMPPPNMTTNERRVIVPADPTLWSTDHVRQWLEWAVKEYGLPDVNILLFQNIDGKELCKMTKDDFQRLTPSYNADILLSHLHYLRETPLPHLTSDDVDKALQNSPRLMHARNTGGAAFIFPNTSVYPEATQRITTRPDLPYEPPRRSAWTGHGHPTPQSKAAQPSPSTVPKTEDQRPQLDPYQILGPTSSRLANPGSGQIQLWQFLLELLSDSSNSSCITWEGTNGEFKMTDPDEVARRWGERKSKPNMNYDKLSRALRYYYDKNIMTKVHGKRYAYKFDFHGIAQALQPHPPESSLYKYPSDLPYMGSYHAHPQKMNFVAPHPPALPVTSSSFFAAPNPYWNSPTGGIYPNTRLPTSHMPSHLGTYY
# In short: as §1
# EHF = target: T4, EHF (Homo sapiens, UniProt Q9NZC4 1-300); settings: protein: recombinant; tags: N-terminal GST; dsDNA, one strand shown
# T4 sequence: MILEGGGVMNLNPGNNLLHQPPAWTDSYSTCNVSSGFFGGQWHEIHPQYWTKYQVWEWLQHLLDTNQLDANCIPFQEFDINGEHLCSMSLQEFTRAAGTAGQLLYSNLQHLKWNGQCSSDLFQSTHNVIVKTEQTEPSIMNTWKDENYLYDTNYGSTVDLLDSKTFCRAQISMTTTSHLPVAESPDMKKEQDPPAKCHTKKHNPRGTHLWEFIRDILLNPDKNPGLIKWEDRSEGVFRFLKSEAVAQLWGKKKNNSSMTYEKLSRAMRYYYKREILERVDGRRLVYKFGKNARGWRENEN
# In short: as §1
# SPI1 = SPI1 (Homo sapiens, UniProt P17947 1-270); settings: protein: recombinant; tags: N-terminal GST; dsDNA, one strand shown
# In short: as §1
# ELK3 = target: T5, ELK3 (Homo sapiens, UniProt P41970 1-407); settings: protein: recombinant; tags: N-terminal GST; dsDNA, one strand shown
# T5 sequence: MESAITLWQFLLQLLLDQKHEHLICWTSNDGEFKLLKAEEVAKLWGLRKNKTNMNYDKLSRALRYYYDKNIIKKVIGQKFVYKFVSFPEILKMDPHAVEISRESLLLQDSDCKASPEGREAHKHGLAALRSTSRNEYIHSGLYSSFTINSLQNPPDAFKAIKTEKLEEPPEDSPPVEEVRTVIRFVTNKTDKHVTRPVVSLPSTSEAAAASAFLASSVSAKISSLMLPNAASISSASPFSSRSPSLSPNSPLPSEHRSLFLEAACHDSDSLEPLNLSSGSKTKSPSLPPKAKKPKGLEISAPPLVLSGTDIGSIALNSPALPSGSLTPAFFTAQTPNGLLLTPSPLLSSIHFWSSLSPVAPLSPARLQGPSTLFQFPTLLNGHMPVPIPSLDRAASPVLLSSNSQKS
# In short: as §1
# ELF4 = ELF4 (Homo sapiens, UniProt Q99607 1-663); settings: protein: recombinant; tags: N-terminal GST; dsDNA, one strand shown
# In short: as §1
# ETV2 = target: T6, ETV2 (Homo sapiens, UniProt O00321 1-342); settings: protein: recombinant; tags: N-terminal GST; dsDNA, one strand shown
# T6 sequence: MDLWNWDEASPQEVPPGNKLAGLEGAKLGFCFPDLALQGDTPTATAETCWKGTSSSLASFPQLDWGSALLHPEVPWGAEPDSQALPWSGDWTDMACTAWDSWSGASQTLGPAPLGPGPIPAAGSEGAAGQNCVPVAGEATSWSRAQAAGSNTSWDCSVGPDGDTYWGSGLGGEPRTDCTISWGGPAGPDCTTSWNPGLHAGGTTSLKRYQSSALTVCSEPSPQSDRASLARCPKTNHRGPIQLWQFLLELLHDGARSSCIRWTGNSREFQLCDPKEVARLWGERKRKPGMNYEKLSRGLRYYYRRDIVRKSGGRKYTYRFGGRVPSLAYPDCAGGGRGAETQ
# In short: as §1
# ELF3 = target: T7, ELF3 (Homo sapiens, UniProt P78545 1-371); settings: protein: recombinant; tags: N-terminal GST; dsDNA, one strand shown
# T7 sequence: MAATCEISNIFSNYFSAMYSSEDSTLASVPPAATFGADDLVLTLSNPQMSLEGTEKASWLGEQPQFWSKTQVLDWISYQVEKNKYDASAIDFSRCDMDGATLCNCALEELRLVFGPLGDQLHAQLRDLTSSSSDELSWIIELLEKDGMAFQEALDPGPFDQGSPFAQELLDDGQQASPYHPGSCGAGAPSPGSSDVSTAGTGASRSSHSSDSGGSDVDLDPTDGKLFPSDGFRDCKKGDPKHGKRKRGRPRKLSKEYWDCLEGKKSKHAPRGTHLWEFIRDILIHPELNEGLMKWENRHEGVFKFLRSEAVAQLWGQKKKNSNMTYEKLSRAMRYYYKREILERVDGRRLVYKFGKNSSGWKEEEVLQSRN
# In short: as §1
# CRX = CRX (Homo sapiens, UniProt O43186 1-299); settings: protein: recombinant; tags: N-terminal GST; dsDNA, one strand shown
# In short: as §1
# ETV1 = ETV1 (Homo sapiens, UniProt P50549 1-477); settings: protein: recombinant; tags: N-terminal GST; dsDNA, one strand shown
# In short: as §1
# ETV3L = target: T8, ETV3L (Homo sapiens, UniProt Q6ZN32 1-361); settings: protein: recombinant; tags: N-terminal GST; dsDNA, one strand shown
# T8 sequence: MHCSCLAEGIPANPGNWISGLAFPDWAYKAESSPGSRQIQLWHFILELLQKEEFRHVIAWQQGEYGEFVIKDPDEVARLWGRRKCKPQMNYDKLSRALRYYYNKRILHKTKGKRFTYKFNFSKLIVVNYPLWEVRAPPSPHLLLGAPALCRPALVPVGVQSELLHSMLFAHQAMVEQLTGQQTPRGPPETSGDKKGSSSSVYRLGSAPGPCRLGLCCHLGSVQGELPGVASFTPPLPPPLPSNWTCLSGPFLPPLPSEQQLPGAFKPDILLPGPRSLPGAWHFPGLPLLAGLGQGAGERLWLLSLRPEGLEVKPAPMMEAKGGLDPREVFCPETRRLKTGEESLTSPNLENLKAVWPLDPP
# In short: as §1
# SPDEF = target: T9, SPDEF (Homo sapiens, UniProt O95238 1-335); settings: protein: recombinant; tags: N-terminal GST; dsDNA, one strand shown
# T9 sequence: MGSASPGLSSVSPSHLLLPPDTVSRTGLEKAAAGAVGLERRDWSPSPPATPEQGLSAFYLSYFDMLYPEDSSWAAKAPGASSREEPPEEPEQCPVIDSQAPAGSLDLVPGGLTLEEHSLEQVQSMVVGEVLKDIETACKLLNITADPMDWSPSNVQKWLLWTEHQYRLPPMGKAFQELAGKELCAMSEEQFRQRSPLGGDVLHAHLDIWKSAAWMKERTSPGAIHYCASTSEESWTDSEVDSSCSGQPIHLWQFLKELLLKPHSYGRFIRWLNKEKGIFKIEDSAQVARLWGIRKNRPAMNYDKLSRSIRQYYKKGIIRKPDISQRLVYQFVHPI
# In short: as §1
# Chain of HSF1 (Q00613 whole entry, the tested form may be a part): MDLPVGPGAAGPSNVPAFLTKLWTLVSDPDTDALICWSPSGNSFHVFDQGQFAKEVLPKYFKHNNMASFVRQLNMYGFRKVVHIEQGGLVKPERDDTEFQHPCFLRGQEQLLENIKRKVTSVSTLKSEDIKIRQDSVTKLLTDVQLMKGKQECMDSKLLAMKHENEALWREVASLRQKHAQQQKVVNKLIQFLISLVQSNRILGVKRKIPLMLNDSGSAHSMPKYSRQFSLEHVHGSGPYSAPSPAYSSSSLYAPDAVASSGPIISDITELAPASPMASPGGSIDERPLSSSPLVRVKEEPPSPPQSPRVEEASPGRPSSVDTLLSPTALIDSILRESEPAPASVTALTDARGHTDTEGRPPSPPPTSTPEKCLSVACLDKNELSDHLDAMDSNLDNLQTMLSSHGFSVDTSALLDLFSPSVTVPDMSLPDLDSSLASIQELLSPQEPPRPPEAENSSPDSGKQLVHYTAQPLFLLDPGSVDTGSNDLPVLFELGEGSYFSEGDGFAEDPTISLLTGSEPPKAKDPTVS
# Chain of ELF4 (Q99607 whole entry): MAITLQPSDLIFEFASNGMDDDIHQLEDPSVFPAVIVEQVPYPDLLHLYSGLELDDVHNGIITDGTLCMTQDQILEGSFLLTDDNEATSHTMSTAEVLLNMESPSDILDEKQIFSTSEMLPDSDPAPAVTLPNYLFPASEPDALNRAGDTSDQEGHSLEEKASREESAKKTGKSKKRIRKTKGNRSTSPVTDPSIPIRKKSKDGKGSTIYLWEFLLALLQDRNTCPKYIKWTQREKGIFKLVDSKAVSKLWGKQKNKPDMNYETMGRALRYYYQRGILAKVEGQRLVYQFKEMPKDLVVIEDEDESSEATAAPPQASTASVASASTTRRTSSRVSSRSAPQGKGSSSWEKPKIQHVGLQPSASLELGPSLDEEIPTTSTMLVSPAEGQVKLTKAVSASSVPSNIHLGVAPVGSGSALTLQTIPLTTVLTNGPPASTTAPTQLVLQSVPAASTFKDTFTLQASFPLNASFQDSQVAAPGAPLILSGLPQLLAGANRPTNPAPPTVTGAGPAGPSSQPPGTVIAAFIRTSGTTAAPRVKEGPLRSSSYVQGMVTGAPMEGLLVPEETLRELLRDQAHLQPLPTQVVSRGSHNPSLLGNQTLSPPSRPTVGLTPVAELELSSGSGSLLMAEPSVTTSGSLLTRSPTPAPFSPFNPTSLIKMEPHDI
# Chain of CRX (O43186 whole entry): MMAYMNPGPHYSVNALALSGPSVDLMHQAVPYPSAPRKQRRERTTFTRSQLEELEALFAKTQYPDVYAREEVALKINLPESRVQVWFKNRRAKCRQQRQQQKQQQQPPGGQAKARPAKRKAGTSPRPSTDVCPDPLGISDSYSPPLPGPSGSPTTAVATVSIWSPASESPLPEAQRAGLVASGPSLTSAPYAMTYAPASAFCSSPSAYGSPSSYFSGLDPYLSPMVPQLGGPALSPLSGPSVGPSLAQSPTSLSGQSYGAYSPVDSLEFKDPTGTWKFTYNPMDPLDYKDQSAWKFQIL
# Chain of ETV1 (P50549 whole entry): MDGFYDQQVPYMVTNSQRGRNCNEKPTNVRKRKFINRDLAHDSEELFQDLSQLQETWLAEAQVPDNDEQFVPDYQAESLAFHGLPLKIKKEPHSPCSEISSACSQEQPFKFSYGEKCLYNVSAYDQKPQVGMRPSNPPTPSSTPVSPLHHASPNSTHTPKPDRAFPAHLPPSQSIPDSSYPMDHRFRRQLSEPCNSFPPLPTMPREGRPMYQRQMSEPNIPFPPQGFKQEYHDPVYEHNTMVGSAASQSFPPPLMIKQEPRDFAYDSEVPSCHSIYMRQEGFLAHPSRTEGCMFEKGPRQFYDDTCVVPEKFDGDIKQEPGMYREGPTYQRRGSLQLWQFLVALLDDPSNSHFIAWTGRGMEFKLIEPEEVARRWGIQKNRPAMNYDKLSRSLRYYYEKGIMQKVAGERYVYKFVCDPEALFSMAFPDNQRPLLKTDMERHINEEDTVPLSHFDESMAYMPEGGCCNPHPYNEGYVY
Sequence,binding signal (HSF1),binding signal (SPIC),binding signal (ELK1),binding signal (ERG),binding signal (EHF),binding signal (SPI1),binding signal (ELK3),binding signal (ELF4),binding signal (ETV2),binding signal (ELF3),binding signal (CRX),binding signal (ETV1),binding signal (ETV3L),binding signal (SPDEF)
TGTAGA,"1.12 fold enrichment (6-mer frequency, TF over GST control)","1.1 fold enrichment (6-mer frequency, TF over GST control)",,,,,,,,,,,,
TGGATC,"1.16 fold enrichment (6-mer frequency, TF over GST control)","1.11 fold enrichment (6-mer frequency, TF over GST control)","1.01 fold enrichment (6-mer frequency, TF over GST control)","1.02 fold enrichment (6-mer frequency, TF over GST control)","1 fold enrichment (6-mer frequency, TF over GST control)","1.03 fold enrichment (6-mer frequency, TF over GST control)","1.09 fold enrichment (6-mer frequency, TF over GST control)","1.02 fold enrichment (6-mer frequency, TF over GST control)","1.03 fold enrichment (6-mer frequency, TF over GST control)","1.06 fold enrichment (6-mer frequency, TF over GST control)","1.15 fold enrichment (6-mer frequency, TF over GST control)","1.01 fold enrichment (6-mer frequency, TF over GST control)","1.12 fold enrichment (6-mer frequency, TF over GST control)","1.09 fold enrichment (6-mer frequency, TF over GST control)"
